“And” between values parts separate entries of the source, which are not always exact repeats. Identical values can stand only once. Records with an inconclusive call do not appear. Where a structure was tested more than once in an assay, its records may differ in their call. The source made the active and inactive calls. Rule for the calls, unless noted: active = hit-call score of the fitted dose curve at least 0.9, where 1 is the maximum; inactive = score below 0.9.
Key:
[1] = read-out: Human Leukocyte Antigen - DR isotype (HLADR), HLA-DRA (gene 3122); test: BSK_3C_HLADR: BioMAP Diversity Plus: 3C Assay for Human Leukocyte Antigen - DR isotype (HLADR) Biomarker Activity (AID 2283019); conditions: primary human endothelial cells (HUVEC); actives raise or lower the signal
Procedure, shortened: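 Endothelial cells from human umbilical vein are treated with test chemical; after 24 h, HLA-DR levels are measured by ELISA. Data are fitted in both directions using DMSO as the baseline.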

[2] = read-out: Interleukin-8 (IL8), CXCL8 (gene 3576); test: BSK_3C_IL8: BioMAP Diversity Plus: 3C Assay for Interleukin-8 (IL8) Biomarker Activity (AID 2283020); conditions: primary human endothelial cells (HUVEC); actives raise or lower the signal
Procedure, shortened: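 IL-8 was measured by ELISA in HUVEC cultures 24 h after chemical dosing, with gain or loss of signal fitted relative to DMSO. Parallel SRB total-protein staining tracked overt cytotoxicity.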

[3] = read-out: Monokine induced gamma interferon (MIG), CXCL9 (gene 4283); test: BSK_3C_MIG: BioMAP Diversity Plus: 3C Assay for Monokine induced gamma interferon (MIG) Biomarker Activity (AID 2283021); conditions: primary human endothelial cells (HUVEC); actives raise or lower the signal;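 for AC50: MIG protein level measured by immunoassay in the treated endothelial cultures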
Procedure, shortened: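 ELISA measurement of MIG in human umbilical vein endothelial cells 24 h after treatment. Cytotoxicity tracked by SRB staining in parallel cultures; gain or loss of signal fitted relative to DMSO.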

[4] = molecular target: human Vitamin D Receptor (VDR), VDR (gene 7421) (UniProt P11473); test: ATG_VDR_TRANS: Attagene TRANS-FACTORIAL HepG2 Assay for human Vitamin D Receptor (VDR) (AID 2283022; active = hit-call score of the fitted dose curve at least 0.9, where 1 is the maximum)
Procedure, shortened: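 Fluorescence of labelled reporter cDNA fragments, resolved by capillary electrophoresis, gives mRNA induction after 24 h treatment of HepG2 cells carrying transfected Gal4-fusion reporter units. Activity is fitted in the positive direction with DMSO as baseline.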

[5] = BSK_3C_Vis: BioMAP Diversity Plus: 3C Assay for Morphology Visualization (AID 2283025); conditions: primary human endothelial cells (HUVEC);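 note: fitted both ways so gain or loss versus DMSO counts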;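 for AC50: light microscopy image of cell morphology used as background control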
Procedure, shortened: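 Light-microscopy visualization of HUVEC cultures at 24 h post-treatment, with DMSO as baseline for bidirectional fitting.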

[6] = read-out: Pselectin, SELP (gene 6403); test: BSK_4H_Pselectin: BioMAP Diversity Plus: 4H Assay for Pselectin Biomarker Activity (AID 2283026); conditions: primary human endothelial cells (HUVEC); actives raise or lower the signal
Procedure, shortened: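 ELISA of surface P-selectin on HUVEC, 24 h after dosing, with parallel SRB staining (0.1% after 10% TCA fixation, 560 nm) for overt cytotoxicity. Activity fitted in both directions relative to DMSO.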

[7] = BSK_4H_SRB: Viability Assessment in the BioMAP Diversity Plus: 4H Assay (AID 2283027); conditions: primary human endothelial cells (HUVEC);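 note: cells exposed to compound for 24 h before staining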;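 for AC50: curves fitted both ways versus DMSO so AC50 may be loss or gain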
Procedure, shortened: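 Cytotoxicity read-out in primary human endothelial cells: after 24 h compound exposure, cells were TCA-fixed (10%), stained with 0.1% SRB and absorbance taken at 560 nm. Values fitted in both directions relative to DMSO.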

[8] = read-out: Thrombomodulin, THBD (gene 7056); test: BSK_3C_Thrombomodulin: BioMAP Diversity Plus: 3C Assay for Thrombomodulin Biomarker Activity (AID 2283029); conditions: primary human endothelial cells (HUVEC); actives raise or lower the signal
Procedure, shortened: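 ELISA measurement of thrombomodulin on HUVEC surface 24 h after chemical dosing; activity fitted in both directions relative to DMSO vehicle.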

[9] = read-out: Urokinase-type plasminogen activator receptor (uPAR), PLAUR (gene 5329); test: BSK_4H_uPAR: BioMAP Diversity Plus: 4H Assay for Urokinase-type plasminogen activator receptor (uPAR) Biomarker Activity (AID 2283030); conditions: primary human endothelial cells (HUVEC); actives raise or lower the signal
Procedure, shortened: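 Chemicals are dosed onto human vascular endothelial primary cells (umbilical vein). After 24 h, uPAR is read by ELISA. Gain or loss of signal is fitted relative to DMSO.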

[10] = read-out: Vascular endothelial growth factor receptor 2 (Homo sapiens) (UniProt P35968); test: BSK_4H_VEGFRII: BioMAP Diversity Plus: 4H Assay for Vascular endothelial growth factor receptor 2 (VEGFR2) Biomarker Activity (AID 2283031); conditions: primary human endothelial cells (HUVEC); actives raise or lower the signal;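 for AC50: cell-surface VEGFR2 protein level quantified by ELISA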
Procedure, shortened: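 VEGFRII levels on human vascular endothelial primary cells were determined by ELISA at 24 hours post-dosing, with gain- or loss-of-signal fitted against DMSO controls.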

[11] = read-out: Human Leukocyte Antigen - DR isotype (HLADR), HLA-DRA (gene 3122); test: BSK_BE3C_HLADR: BioMAP Diversity Plus: BE3C Assay for Human Leukocyte Antigen - DR isotype (HLADR) Biomarker Activity (AID 2283032); conditions: primary human bronchial epithelial cells; actives raise or lower the signal
Procedure, shortened: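 Cell-surface HLA-DR ELISA readout at 24 h after dosing in the BE3C primary human lung bronchial epithelial system; gain or loss of signal against DMSO, with parallel sulforhodamine B staining of total protein for overt cytotoxicity.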

[12] = read-out: Vascular cell adhesion molecule 1 (VCAM1), VCAM1 (gene 7412); test: BSK_4H_VCAM1: BioMAP Diversity Plus: 4H Assay for Vascular cell adhesion molecule 1 (VCAM1) Biomarker Activity (AID 2283033); conditions: primary human endothelial cells (HUVEC); actives raise or lower the signal
Procedure, shortened: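 VCAM-1 ELISA read 24 h after chemical dosing of HUVEC in the BioMAP 4H system, with gain or loss of signal fitted relative to DMSO. Parallel SRB staining (560 nm) checked overt cytotoxicity.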

[13] = read-out: Interferon-gamma inducible Protein 10 (IP10), CXCL10 (gene 3627); test: BSK_BE3C_IP10: BioMAP Diversity Plus: BE3C Assay for Interferon-gamma inducible Protein 10 (IP10) Biomarker Activity (AID 2283034); conditions: primary human bronchial epithelial cells; actives raise or lower the signal
Procedure, shortened: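 IP-10 quantified by ELISA in human primary bronchial epithelial cell cultures at 24 hours post-dosing. Gain or loss of signal fitted relative to DMSO; parallel SRB staining assessed overt cytotoxicity.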

[14] = read-out: Monokine induced gamma interferon (MIG), CXCL9 (gene 4283); test: BSK_BE3C_MIG: BioMAP Diversity Plus: BE3C Assay for Monokine induced gamma interferon (MIG) Biomarker Activity (AID 2283035); conditions: primary human bronchial epithelial cells; actives raise or lower the signal
Procedure, shortened: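 ELISA quantified MIG after 24 h exposure of primary bronchial epithelial cultures, analysed in both directions relative to DMSO. Cytotoxicity tracked in parallel cultures by sulforhodamine B staining.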

[15] = read-out: Transforming growth factor beta 1 (TGFb1), TGFB1 (gene 7040); test: BSK_BE3C_TGFb1: BioMAP Diversity Plus: BE3C Assay for Transforming growth factor beta 1 (TGFb1) Biomarker Activity (AID 2283036); conditions: primary human bronchial epithelial cells; actives raise or lower the signal
Procedure, shortened: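 ELISA readout of TGF-b1 from human lung bronchial epithelial primary cells, taken 24 h post-treatment. Gain or loss of signal fitted relative to DMSO baseline, with parallel SRB staining for overt cytotoxicity.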

[16] = read-out: Plasminogen activator inhibitor-1 (PAI1), SERPINE1 (gene 5054); test: BSK_BE3C_PAI1: BioMAP Diversity Plus: BE3C Assay for Plasminogen activator inhibitor-1 (PAI1) Biomarker Activity (AID 2283037); conditions: primary human bronchial epithelial cells; actives raise or lower the signal
Procedure, shortened: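 PAI-1 was measured by ELISA in human primary bronchial epithelial cultures 24 h after chemical dosing, with cytotoxicity checked by SRB total-protein staining in parallel cultures. Activity was fitted in both directions relative to DMSO.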

[17] = read-out: urokinase plasminogen activator (uPA), PLAU (gene 5328); test: BSK_BE3C_uPA: BioMAP Diversity Plus: BE3C Assay for urokinase plasminogen activator (uPA) Biomarker Activity (AID 2283038); conditions: primary human bronchial epithelial cells; actives raise or lower the signal
Procedure, shortened: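 Measured by ELISA: uPA from human primary bronchial epithelial cells 24 h after chemical treatment. Values derive from bidirectional curve fitting with DMSO serving as negative control. Total protein by SRB staining in parallel wells flagged overt cytotoxicity.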

[18] = BSK_BE3C_SRB: Viability Assessment in the BioMAP Diversity Plus: BE3C Assay (AID 2283028); conditions: primary human bronchial epithelial cells
Procedure, shortened: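 Overt cytotoxicity was assessed as total protein in confluent human primary bronchial epithelial cultures 24 h after chemical addition, using 0.1% sulforhodamine B staining read at 560 nm.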

[19] = BSK_3C_SRB: Viability Assessment in the BioMAP Diversity Plus: 3C Assay (AID 2283023); conditions: primary human endothelial cells (HUVEC);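 note: fitted both ways against DMSO so a hit may be signal rise or drop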
Procedure, shortened: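 Cells were dosed with chemical, cultured 24 h, fixed with 10% TCA, stained with 0.1% SRB and read at 560 nm. Human umbilical vein endothelium was used; DMSO served as negative control and baseline.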

[20] = read-out: Matrix Metallopeptidase 1 (MMP1), MMP1 (gene 4312); test: BSK_BE3C_MMP1: BioMAP Diversity Plus: BE3C Assay for Matrix Metallopeptidase 1 (MMP1) Biomarker Activity (AID 2283024); conditions: primary human bronchial epithelial cells; actives raise or lower the signal
Procedure, shortened: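 ELISA measurement of MMP-1 after 24 h compound exposure of primary human bronchial epithelial cells. Changes in either direction fitted relative to DMSO; parallel SRB staining checked overt cytotoxicity.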

Measured: AC50

Sequence of human Vitamin D Receptor (VDR), VDR (gene 7421) (P11473 whole entry, looked up, the tested form may be a part): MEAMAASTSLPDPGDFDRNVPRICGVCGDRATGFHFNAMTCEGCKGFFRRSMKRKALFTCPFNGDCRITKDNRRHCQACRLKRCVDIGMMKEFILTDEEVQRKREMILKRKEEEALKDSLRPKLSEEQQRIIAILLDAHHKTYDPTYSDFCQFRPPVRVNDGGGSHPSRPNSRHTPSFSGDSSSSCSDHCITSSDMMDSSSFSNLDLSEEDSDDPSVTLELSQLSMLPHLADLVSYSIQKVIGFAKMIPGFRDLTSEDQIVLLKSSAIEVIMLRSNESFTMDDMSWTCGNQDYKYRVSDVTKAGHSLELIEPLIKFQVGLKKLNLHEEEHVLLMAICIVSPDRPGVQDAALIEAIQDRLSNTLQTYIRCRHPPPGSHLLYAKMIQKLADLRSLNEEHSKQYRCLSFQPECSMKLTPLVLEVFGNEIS

CCCN(CCC)c1c([N+](=O)[O-])cc(C(C)C)cc1[N+](=O)[O-]
active: [1] 28.5 µM | [2] 31.2 µM | [7] 32.8 µM | [10] 20 µM | [11] 5.79 µM | [12] 23.2 µM
not listed: [18] | [19] | [20]
inactive: all other assays above

NC(=O)C(F)(F)C(F)(F)F
not listed: [5] | [15] | [19] | [20]
inactive: all other assays above

O=C(O)C(Cl)Cl
not listed: [4] | [6]
inactive: all other assays above

c1cc2c3c(cccc3c1)CC2
not listed: [4] | [6] | [8]
inactive: all other assays above

CCCCc1ccccc1
not listed: [4] | [18] | [20]
inactive: all other assays above

ClC(Cl)c1ccccc1
not listed: [4]
inactive: all other assays above

O=c1ssc(Cl)c1Cl
inactive: [8] | [10]
active: [1] 3.59 µM | [2] 7.48 µM | [3] 14.8 µM | [19] 5.07 µM | [5] 4.24 µM | [7] 5.42 µM | [9] 7.3 µM | [11] 8.51 µM | [12] 3.91 µM | [13] 3.38 µM | [14] 12.6 µM | [15] 14.8 µM | [16] 11.7 µM | [17] 9.31 µM

FC(F)(F)C(F)(C(F)(F)F)C(F)(F)C(F)(F)CC1CO1 (configuration not stated)
not listed: [5] | [6] | [15] | [19] | [20]
inactive: all other assays above

OCC(F)(F)OC(F)(F)C(F)(F)OC(F)(F)C(F)(F)OC(F)(F)CO
active: [7] 30 µM | [11] 45.5 µM and 30 µM | [13] 44.9 µM and 35.8 µM
inactive: [1] | [2] | [3] | [4] | [7] | [18] | [9] | [10] | [12] | [14] | [16] | [17]

Nc1ccc2ccccc2c1
active: [20] 2.92 µM
not listed: [4] | [6] | [8] | [18]
inactive: all other assays above

COP(N)(=S)OC
not listed: [6] | [18] | [19] | [20]
inactive: all other assays above

O=C(O)C(F)(F)C(F)(F)C(=O)O
not listed: [5] | [6] | [15] | [19]
inactive: all other assays above

O=S(=O)(F)C(F)(F)C(F)(F)C(F)(F)C(F)(F)C(F)(F)C(F)(F)C(F)(F)C(F)(F)F
not listed: [5] | [15] | [18] | [19]
inactive: all other assays above

O=S1(=O)OCC2C(CO1)C1(Cl)C(Cl)=C(Cl)C2(Cl)C1(Cl)Cl (configuration not stated)
active: [1] 24.1 µM | [19] 20 µM | [7] 12.3 µM | [9] 9.1 µM | [12] 20 µM
not listed: [4] | [6] | [18] | [20]
inactive: all other assays above

Nc1cc2c3c(c1)C(c1ccccc1)=N[C@@H](NC(=O)c1cccnc1)C(=O)N3CC2
not listed: [8] | [19] | [20]
inactive: all other assays above

— PubChem BioAssay (EPA / NIEHS)
